The campaign covered roughly 1,200 compounds. About 480 (40%) were called active. Another 29% or so got no clear call; they are omitted. Calls follow the shape of the dose curve; as a rule, active = well fitted inhibition curve with a large enough effect; inconclusive = small, poorly fitted or top-dose-only effect; inactive = no such curve, though single readings can be large or run the other way. Some of the results follow. Entries that show only a call come without a potency.
Potency is read from the fitted curve at half-maximal effect.

The assay in a line: qHTS Assay to Find Inhibitors of Chronic Active B-Cell Receptor Signaling: Hit Validation in Primary Screen. Also: nearly all actives have a fitted effect of over 75% in size. Conditions: ABC-DLBCL IkB-luc/CBR ratio luminescence, 4 h; series mostly up to 46.1 µM. The gist of the method: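 TMD8 ABC-DLBCL cells carrying doxycycline-inducible IkBa-green luciferase fusion and free red luciferase, 0.5% FBS, dosed 46 uM–3 nM with doxycycline for 4 h at 37C. Green/red luminescence ratio normalized to basal and 10 uM MG-132.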
(In general: In qHTS, concentration-response curves come from the screen itself.)
Regarding `CS(=O)(=O)C1=C(O)C(=O)N(c2ccccc2)C1c1ccccc1` (configuration not stated), the Potency result is “inactive”.
The entry for `CC(/C=C/c1ccccc1)=N\NC(N)=S` is “inactive”.
The figure for `CCOc1ccc(N(CC(=O)Nc2ccccc2OC)S(=O)(=O)c2ccccc2)cc1` is 5.17 µM (active); for `COCCNC(=S)N/N=C(\C)c1ccc(Cl)c(Cl)c1Cl` it is “inactive”; for `COC(=O)Nc1nc2ccc(Sc3ccccc3)cc2[nH]1` it is “inactive”.
Consider `CCc1ccc(N2CC(C(=O)OCC(=O)Nc3ccccc3C)CC2=O)cc1` (configuration not stated), for which the Potency entry was “inactive”.
The figure for `CC(/C=N/NC(=O)c1cc(-c2ccccc2)nc2ccccc12)=C\c1ccco1` is 5.8 µM (active); for `O=[N+]([O-])c1cc(O)c2ncccc2c1` it is “inactive”; for `Cc1nc2c(C(F)(F)F)cccc2c2c1CCS2` it is 16.4 µM (active).
The same measure for `Cc1ccc(CSc2nc3ccccc3cc2C=O)cc1`: 2.91 µM (active); for `C/C(=N\NC(N)=S)c1cc(-c2ccccc2)c(-c2ccccc2)s1`: “inactive”.
The same measure for `Cc1cc(NC2CCCCC2)nc2ccccc12`: “inactive”; for `O=C(OCC(=O)c1ccc[nH]1)c1ccc(Cl)c(Cl)c1`: “inactive”.
For the compound `C#CCOCCOCCOCCNc1nc(N2CCN(C(=O)[C@H](C(C)C)n3cc(CCO)nn3)CC2)nc(N2CCN(C(=O)[C@H]([C@@H](C)CC)n3cc(CCCN=C(N)N)nn3)CC2)n1`, the Potency result was “inactive”.
The entry for `C(=N\Nc1nc2ccccc2[nH]1)/C1CCCCC1` is “inactive”; for `COc1ccc(/C=C(\C#N)c2c[nH]c3ccccc23)cc1` it is 14.6 µM (active).
For the compound `COc1cccc(N2CC(O)=C(c3nc4ccccc4s3)C2=N)c1`, the Potency was 23.1 µM (active).
The entry for `S=C(Nc1ccccc1)Nc1nccs1` is “inactive”.
For the compound `CCOc1ccccc1OCC(=O)N/N=C(\C)Cc1ccc(OC)cc1`, the Potency result was “inactive”.
The same measure for `Nc1ncnc2c1ncn2C1OC(C(=O)NC2CC2)C(O)C1O` (configuration not stated): 0.058 µM (active).
The entry for `Cc1ccc(C)c(NC(=S)N=Nc2c(O)n(C)c3ccc(S(=O)(=O)N4CCOCC4)cc23)c1` is “inactive”; for `CCOc1ccccc1N1CSC2=C(C#N)C(c3c(OC)ccc4ccccc34)CC(=O)N2C1` (configuration not stated) it is “inactive”.
On to `CN(C)c1ccc2c(c1)OC(N)=C(C#N)C2c1cccc(F)c1` (configuration not stated), for which the Potency was 0.82 µM (active).
The entry for `Oc1ccccc1/C=N/Nc1ccnc(SCc2ccccc2)n1` is “inactive”.
The same measure for `CC1=Nc2cc(C(=O)NCc3ccco3)ccc2Sc2ccc(C)cc21`: 1.84 µM (active).
The figure for `COc1cc(Br)cc(/C=C/c2ccc3cccc(O)c3n2)c1O` is 20.6 µM (active).
In the case of `CCOc1ccc(C2=Nn3c(nnc3-c3ccccc3OC)SC2)cc1`, the Potency is 0.0731 µM (active).
Take `O=C(N/N=C/c1ccccc1)c1[nH]c2ccc(Br)cc2c1-c1ccccc1`: the Potency is 0.517 µM (active).
The same measure for `CCOc1ccccc1C(=O)N1CCN(c2cccc(Cl)c2)CC1`: 0.517 µM (active).
The same measure for `NC(=S)N/N=C/c1ccccc1OC(=O)/C=C/c1ccccc1`: “inactive”; for `COc1ccc(-c2noc(CSc3nc(N)c(-c4ccccc4)c(=O)[nH]3)n2)cc1`: 8.2 µM (active); for `COC(=O)C1=C(C)NC(C)=C(C(=O)OC)C1/C=C/c1ccccc1`: 20.6 µM (active).
Turning to `Cc1ccc(/C(C#N)=C\c2ccc(N3CCOCC3)o2)cc1`, the Potency result was “inactive”.
Turning to `Fc1ccc(NC(=S)N/N=C/c2ccc(F)c(F)c2)cc1`, the Potency result was “inactive”.
As for `COc1ccc(/C(C)=N/Nc2ccc(C(=O)O)cc2)cc1OC`, the Potency was 0.0231 µM (active).
The entry for `CCONC(=O)Nc1ccccc1[N+](=O)[O-]` is “inactive”; for `Cc1ccc(C(=O)Nc2ncc(Cc3ccc(SC(F)F)cc3)s2)cc1` it is 1.3 µM (active); for `COc1ccc(/C=N/NC(=O)c2[nH]c3ccc(Cl)cc3c2-c2ccccc2)c(C(=O)O)c1OC` it is “inactive”.
Turning to `O=C(Oc1c(CN2CCOCC2)cc(Cl)c2cccnc12)c1ccccc1Cl`, the Potency entry is “inactive”.
The same measure for `O=S(=O)(Nc1cccc2cccnc12)c1ccccc1`: 13 µM (active).
The figure for `COc1ccc(C2CC(=O)Nc3cc(OC)c(OC)cc32)cc1Br` (configuration not stated) is 20.6 µM (active); for `COc1cc(C(=O)NNC(=O)C2CC=CCC2C(=O)O)cc(OC)c1OC` (configuration not stated) it is “inactive”; for `Cc1noc(C)c1CSc1ccc2ccccc2n1` it is “inactive”.
`COc1ccc(N=N/C(=C\O)C(=O)c2ccco2)cc1`: the Potency entry was “inactive”.
For the compound `CCOc1ccc(OCc2ccc(C(=O)N/N=C(\C)c3ccccn3)cc2)cc1`, the Potency entry is “inactive”.
For `CCc1ccc2oc(=O)cc(CN3CCCCC3C)c2c1` (configuration not stated), the Potency entry is “inactive”.
For `Cc1ccc(C(=O)c2cc([N+](=O)[O-])ccc2N2CCCCC2)cc1C`, the Potency is 6.51 µM (active).
The entry for `NNC(=O)c1cc2cc(OC(F)(F)F)ccc2[nH]1` is “inactive”; for `CCOc1ccc(S(=O)(=O)NCc2ccccn2)cc1NC(=O)c1ccccc1F` it is 8.2 µM (active).
The same measure for `OC[C@H]1O[C@@H](n2cnc3c(NC4CCCC4)nc(Cl)nc32)[C@H](O)[C@@H]1O`: 1.3 µM (active).
In the case of `C/C(=N\NC(=O)COc1ccc(C(C)(C)C)cc1)c1ccc(N2CCOCC2)cc1`, the Potency entry is “inactive”.
For the compound `Cc1ccc(N(C)S(=O)(=O)c2ccc(-c3cnc(C4CC4)o3)cc2)cc1`, the Potency was 5.8 µM (active).
For the compound `CCN(CC)S(=O)(=O)c1ccc(N/N=C(\C)c2ccc(OC)cc2O)nc1`, the Potency entry is “inactive”.
With `Cc1ccc(Nc2nc(-c3c(C)nc4ccccn34)cs2)cc1`, the Potency is 0.259 µM (active).
With `CC(C)c1ccc(/C=N/NC(=O)c2ccccc2Cl)cc1`, the Potency is 20.6 µM (active).
As for `CCOc1ccc(NC(=O)c2cc(OC)nc3ccccc23)cc1`, the Potency was 5.17 µM (active).
The same measure for `O=C(CSc1cccc[n+]1[O-])c1ccccc1Br`: “inactive”; for `CCOc1cc(C(=O)N/N=C(\C)Cc2ccc(OC)cc2)cc(OCC)c1OCC`: “inactive”.
The same measure for `C=CCNC(=S)N/N=C/c1ccc(C)cc1C`: “inactive”; for `CCOC(=O)c1c(C=O)c2sc(C)cc2n1C`: “inactive”; for `COc1cccc(C(=O)Nc2ccc3c(cc2=O)[C@@H](NC(C)=O)CCc2cc(OC)c(OC)c(OC)c2-3)c1`: 23.1 µM (active).
The figure for `CC(=O)c1ccc(Oc2cc(C)nc(-n3nc(C)cc3C)n2)cc1` is 7.31 µM (active).
Take `CC(/C=N/NC(=O)c1cc(-c2ccc(Cl)cc2)nc2ccccc12)=C\c1ccco1`: the Potency is 2.91 µM (active).
Consider `COc1ccc(-c2cnc3c(c2)CCC3(C#N)C#N)cc1`, for which the Potency was 3.66 µM (active).
The same measure for `COc1ccc(/C=N\NC(=O)c2c(C)nc3ccc(Br)cn23)cc1`: “inactive”; for `COc1ccc(C2CC(c3ccc(OC)c(OC)c3)=NN2C(=O)c2ccccc2)cc1` (configuration not stated): 6.51 µM (active); for `COc1ccc(CC(=O)OCC(=O)c2c[nH]c3ccccc23)cc1`: “inactive”.
The entry for `NC(=S)N=Nc1c(O)n(CCCl)c2ccccc12` is “inactive”; for `COC(=O)c1cn(C(=O)c2ccc(OC)cc2)c2ccccc12` it is “inactive”; for `CCN1C(=O)c2cccc3c(NC(=O)c4ccc(OC)c(OC)c4)ccc1c23` it is 10.3 µM (active).
Regarding `Cc1nn(CCC(=O)NNC(=S)NCC(C)C)c(C)c1Br`, the Potency entry was “inactive”.
In the case of `O=Cc1cc2ccccc2nc1SCc1ccc(Cl)c(Cl)c1`, the Potency result is “inactive”.
`Cc1ccc(C)c(-n2c3nc(=O)[nH]c(=O)c-3cc3cc([N+](=O)[O-])ccc32)c1`: the Potency result was “inactive”.
Regarding `Cc1ccc2[nH]c(C(=O)N/N=C/c3ccccc3C(=O)O)c(-c3ccccc3)c2c1`, the Potency entry was “inactive”.
The figure for `CCC1=Nc2cc(C(=O)NCc3ccccc3Cl)ccc2Sc2ccc(C)cc21` is 4.61 µM (active).
On to `O=C(Cc1cccs1)N/N=C/C=C/c1ccco1`, for which the Potency entry was “inactive”.
As for `O=c1cc(-c2ccccc2)[nH]c2ccc(F)cc12`, the Potency was 10.3 µM (active).
Take `COc1ccc(NC(=S)NC(=O)/C=C/c2ccco2)cc1`: the Potency result is “inactive”.
The same measure for `O=[N+]([O-])c1cc(/C=N/O)ccc1Sc1ccccc1`: “inactive”; for `CCn1ncc(C2=NOC(C(=O)NCc3ccccc3)C2)c1C` (configuration not stated): 18.4 µM (active); for `Cc1ccc(-c2oc3ncnc(N)c3c2-c2ccc(C)cc2)cc1`: “inactive”.
For `CCOc1cc(/C=C2\CN(C)C/C(=C\c3ccc(O)c(OCC)c3)C2=O)ccc1O`, the Potency is 6.51 µM (active).
For `COc1ccc(S(N)(=O)=O)cc1C(=O)OCCCOC(=O)c1cc(S(N)(=O)=O)ccc1OC`, the Potency entry was “inactive”.
With `CCOc1ccc(S(=O)(=O)N2c3ccccc3CC2C)cc1` (configuration not stated), the Potency is 14.6 µM (active).
As for `O=C(NN=C1CCCC1)c1n[nH]c2c1CCC2`, the Potency entry was “inactive”.
`Cc1ccc(S(=O)(=O)Nc2cccc3ncccc23)s1`: the Potency was 4.61 µM (active).
For the compound `C/C(=N\N1C(=O)c2ccccc2NC1c1ccco1)c1ccccc1O` (configuration not stated), the Potency entry was “inactive”.
`C=CCn1c(O)c(N=NC(=S)Nc2ccccc2F)c2cc(S(=O)(=O)N3CCOCC3)ccc21`: the Potency entry is “inactive”.
Consider `C=CCNC(=S)N/N=C/c1ccc(C(F)(F)F)cc1`, for which the Potency result is “inactive”.
As for `COc1ccc(COc2cc(-c3cccc(OC)c3)nc3ccc(N)cc23)cc1`, the Potency is 2.91 µM (active).
The entry for `Cc1cccc(OCCCN2C(=O)C(=O)c3cc(C)ccc32)c1` is “inactive”; for `O=C(CSc1ncn[nH]1)Nc1nnc(-c2ccccc2)s1` it is 0.231 µM (active).
In the case of `CCOc1ccc2c(c1)C(C)=CC(C)(C)N2S(=O)(=O)c1ccc(NC(C)=O)cc1`, the Potency was 1.3 µM (active).
`CCC1=Nc2cc(C(=O)NCCCOC)ccc2Sc2ccccc21`: the Potency is 2.06 µM (active).
The same measure for `COc1cc(/C=N/N(C)c2ccccc2)ccc1O`: “inactive”.
Turning to `CCOC(=O)C(NCc1ccccc1)(NC(=O)c1ccccc1)C(F)(F)F` (configuration not stated), the Potency entry was “inactive”.
The figure for `COc1cc2c(cc1OC)C(C)N(C(=O)c1cc(C)on1)CC2` (configuration not stated) is 5.8 µM (active).
